Records with an inconclusive call do not appear. The source made the active and inactive calls. Calls follow the shape of the dose curve; as a rule, active = well fitted inhibition curve with a large enough effect; inconclusive = small, poorly fitted or top-dose-only effect; inactive = flat fitted curve, though single readings scatter.
Key:
Test in all cases: qHTS profiling for inhibitors of Plasmodium falciparum proliferation (AID 504749); also: nearly all actives have a fitted effect of over 60% in size
Details in all cases: P. falciparum in erythrocytes, SYBR Green DNA, 72 h; series mostly up to 28.7 µM
[1] = system: CP217
How it was run: (§1)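 SYBR Green fluorescence (ex 485 nm, em 535 nm) reports parasite DNA after 72 h compound exposure of infected red cells at 0.3% parasitemia, 2.5% hematocrit; signal normalized to 0.29 uM artemisinin and vehicle wells.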

[2] = system: CP237
How it was run: as §1

[3] = system: CP238
How it was run: as §1

[4] = system: CP247
How it was run: as §1

[5] = system: CP250
How it was run: as §1

[6] = system: CP252
How it was run: as §1

[7] = system: CP256
How it was run: as §1

[8] = system: CP260
How it was run: as §1

[9] = system: CP262
How it was run: as §1

[10] = system: CP265
How it was run: as §1

[11] = system: CP266
How it was run: as §1

[12] = system: CP268
How it was run: as §1

[13] = system: CP269
How it was run: as §1

[14] = system: CP286
How it was run: as §1

[15] = system: CP297
How it was run: as §1

[16] = system: CP305
How it was run: as §1

[17] = system: CP315
How it was run: as §1

[18] = system: CP325
How it was run: as §1

[19] = system: CP329
How it was run: as §1

[20] = system: CP291
How it was run: as §1

Measured: Potency

CN1CCCN=C1COC(=O)C(O)(c1ccccc1)C1CCCCC1 (stereo unspecified)
not listed: [20]
inactive: all other assays above

COc1ccccc1OC(=O)Oc1ccccc1OC
not listed: [15]
inactive: all other assays above

CN/C(=C\[N+](=O)[O-])NCCSCc1csc(CN(C)C)n1
not listed: [11]
inactive: all other assays above

C=CCSCC1Nc2cc(Cl)c(S(N)(=O)=O)cc2S(=O)(=O)N1 (stereo unspecified)
not listed: [8]
inactive: all other assays above

COc1cc(C(=O)NCCCCCC(=O)O)cc(OC)c1OC
not listed: [8]
inactive: all other assays above

C[C@@H]1O[C@@H](OC[C@H]2O[C@@H](Oc3c(-c4ccc(O)c(O)c4)oc4cc(O)cc(O)c4c3=O)[C@H](O)[C@@H](O)[C@@H]2O)[C@H](O)[C@H](O)[C@H]1O
not listed: [11]
inactive: all other assays above

N[C@@H](Cc1ccc(O)cc1)C(=O)O
not listed: [18]
inactive: all other assays above

CCOc1cc(NC(C)=O)ccc1C(=O)OC
not listed: [11]
inactive: all other assays above

CCCCCCCCCCC(CO)CCCCCCCC (stereo unspecified)
not listed: [13] | [16]
inactive: all other assays above

CC[N+](CC)(CC(=O)Nc1c(C)cccc1C)Cc1ccccc1
not listed: [9]
inactive: all other assays above

Cc1c(C)c2c(c(C)c1OC(=O)c1cccnc1)CC[C@@](C)(CCC[C@H](C)CCC[C@H](C)CCCC(C)C)O2
not listed: [11]
inactive: all other assays above

Cn1c([N+](=O)[O-])cnc1COC(N)=O
not listed: [12]
inactive: all other assays above

Cc1onc(-c2ccccc2)c1-c1ccc(S(N)(=O)=O)cc1
not listed: [17]
inactive: all other assays above

NS(=O)(=O)c1ccc(C(=O)O)cc1
not listed: [9]
inactive: all other assays above

CCOc1ccc(C(=O)OCCN(CC)CC)cc1
not listed: [9]
inactive: all other assays above

CCCCCCCC(=O)OCC(COC(=O)CCCCCCC)OC(=O)CCCCCCC
not listed: [11]
inactive: all other assays above

COc1ccc(C(=O)NCc2ccc(OCCN(C)C)cc2)cc1OC
not listed: [20]
inactive: all other assays above

COC(=O)c1ccc(O)cc1
not listed: [11] | [17]
inactive: all other assays above

CC(=O)OC[C@H]1O[C@@](COC(C)=O)(O[C@H]2O[C@H](COC(C)=O)[C@@H](OC(C)=O)[C@H](OC(C)=O)[C@H]2OC(C)=O)[C@@H](OC(C)=O)[C@@H]1OC(C)=O
not listed: [1] | [3] | [4] | [5] | [6] | [7] | [19]
inactive: all other assays above

Cc1cc(C)c(NC(=O)CN(CC(=O)O)CC(=O)O)c(C)c1Br
not listed: [1] | [3] | [4] | [5] | [6] | [7] | [10]
inactive: all other assays above

CN1C[C@@H]2C[C@H]1CN2c1cc2c(cc1F)c(=O)c(C(=O)O)cn2C1CC1
inactive: [4] | [5]

Cc1cc(NC(=O)C2=C(O)c3ccccc3S(=O)(=O)N2C)no1
not listed: [4]
inactive: all other assays above

COC(=O)c1ccccc1C(=O)c1ccc(OCCN2CCCCC2)cc1
not listed: [2]
inactive: all other assays above

O=C1c2ccccc2C(=O)C1c1ccc(Br)cc1
not listed: [1] | [7] | [8] | [10] | [13] | [14] | [17]
inactive: all other assays above

NC(=O)CCCCC1CCSS1 (stereo unspecified)
not listed: [2] | [8] | [16]
inactive: all other assays above

— PubChem BioAssay (NCATS)
